# ClpP mod = qHTS Assay for Activators of ClpP; ATP-dependent Clp protease proteolytic subunit (Bacillus subtilis (strain 168)), P80244; purified B. subtilis ClpP, FRET peptide cleavage, 20 min; Potency, µM (series often up to 57.5 µM); actives 1.9% (n = 340,000); active = well fitted falling curve with a large enough effect; inconclusive = small, poorly fitted or top-dose-only effect; inactive = no such curve, though single readings can be large or run the other way; note: the source files actives as falling curves though it sought activators and does not explain the sign; nearly all actives have a fitted effect of over 65% in size
# Target sequence (P80244 whole entry, looked up): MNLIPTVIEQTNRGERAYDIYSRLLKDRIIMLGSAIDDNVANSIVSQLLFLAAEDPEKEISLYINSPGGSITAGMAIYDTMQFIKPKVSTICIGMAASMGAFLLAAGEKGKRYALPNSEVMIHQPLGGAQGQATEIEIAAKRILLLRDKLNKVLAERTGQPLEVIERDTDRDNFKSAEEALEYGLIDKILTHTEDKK
#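 ClpP 10 microg/mL final, pH 8 Tris/KCl buffer with BSA, glycerol, Tween-20; compound pinned in; FRET-FV substrate; RT 20 min; Ex320/Em430; ΔFRET vs ADEP 5.8 microM, DMSO, no enzyme.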
# PINK1 expr mod = PINK1 expression modulation; PINK1 immunofluorescence, high-content cytometry, 24 h; Potency, µM (highest dose often 76.6 µM), usual class: activators; actives 0.2% (n = 410,000); AID 624263; active = well fitted activation curve with a large enough effect; inconclusive = small, poorly fitted or top-dose-only effect; cell line not stated here; note: nearly all actives have a fitted effect of over 65% in size
#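 Cells are seeded, rested 12 hours, then given compound at five concentrations or DMSO for 24 hours. After fixation, blocking and antibody staining, PINK1 amount and mitochondrial localization are scored; CCCP serves as control.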
# RORg inh = ROR gamma (mouse) transcription inhibition | AID 2551 | actives 5.4% (n = 310,000) | P51450 | Drosophila S2 Gal4-RORgamma UAS-luciferase reporter, 20 h | Potency, µM (series often up to 53.6 µM), actives largely listed as inhibitors; note: nearly all actives have a fitted effect of over 60% in size
# Target sequence (P51450 whole entry, looked up, the tested form may be a part): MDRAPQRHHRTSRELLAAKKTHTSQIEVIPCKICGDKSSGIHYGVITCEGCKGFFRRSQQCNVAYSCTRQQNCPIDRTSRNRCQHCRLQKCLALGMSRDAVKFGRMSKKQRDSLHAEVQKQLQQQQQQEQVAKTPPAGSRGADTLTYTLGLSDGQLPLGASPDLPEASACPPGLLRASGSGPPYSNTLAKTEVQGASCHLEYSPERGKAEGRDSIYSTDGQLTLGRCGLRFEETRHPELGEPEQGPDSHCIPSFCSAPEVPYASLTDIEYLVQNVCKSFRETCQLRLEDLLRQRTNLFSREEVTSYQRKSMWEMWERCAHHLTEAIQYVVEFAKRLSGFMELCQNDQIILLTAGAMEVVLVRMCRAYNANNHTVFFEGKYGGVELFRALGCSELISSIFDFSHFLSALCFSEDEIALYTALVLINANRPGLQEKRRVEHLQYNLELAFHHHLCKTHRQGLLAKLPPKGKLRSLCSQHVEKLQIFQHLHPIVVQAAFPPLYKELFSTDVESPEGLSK
#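 Drosophila S2 cells stably expressing Gal4-DBD/mouse RORγ fusion under metallothionein promoter plus UAS-luciferase; compound 1 h, then 700 uM CuSO4 induction for 20 h at ambient temperature; inhibition read as reduced luminescence.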
# Gal4-VP16 FLuc = counter-screen for ROR gamma inhibitors: Gal4-VP16 reporter; Drosophila S2 Gal4-VP16 UAS-luciferase, luminescence, 20 h; Potency, µM (top dose mostly 53.6 µM), actives largely listed as inhibitors; actives 3.5% (n = 310,000);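 note: Gal4-VP16 expression switched on by copper sulfate through the metallothionein promoter; nearly all actives have a fitted effect of over 50% in size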
# Epigenetic reg = epigenetic control regulation, reporter derepression. murine LDR cells, GFP reporter derepression, 30 h. Potency, µM (highest dose often 53.9 µM), hits mostly activators. actives 0.2% (n = 280,000); note: nearly all actives have a fitted effect of over 60% in size
#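 Derepression of a silenced CMV-GFP reporter in murine LDR cells is scored by enumerating GFP-positive cells with a laser-scanning microplate cytometer after 30 hours of treatment at 37 C.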
# Sfp inh = blocks B. subtilis Sfp PPTase activity. Q9F4F7. Biochemical Sfp PPTase activity, qHTS. Potency, µM, usual class: inhibitors. actives 3.5% (n = 310,000);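 note: the enzyme is Sfp with the accession as filed and its product quenches rhodamine fluorescence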
#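 After 15 min at room temperature with compound, 15 nM Sfp received 5 uM rhodamine-CoA plus 12.5 uM BHQ-2-ybbR (50 mM Hepes pH 7.6, 10 mM MgCl2). Rate came from the fluorescence difference over 30 min, ex 525/em 598 nm.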
# Numbers stand for hits; i = inactive; ? = inconclusive; nt = not tested or not shown; ! = not active in a repeat; [ ] = another dose, or the depositor's remark. Only some compounds are listed: those with a hit (about 8.1% of all), similar ones and a draw of the others. Unless noted, calls come from the whole dose curve; as a rule, active = well fitted curve in the direction sought with a large enough effect; inconclusive = small, poorly fitted or top-dose-only effect, or another doubt; inactive = no such curve, though single readings can be large; an effect the other way counts as inactive or inconclusive.
SMILES,ClpP mod,PINK1 expr mod,RORg inh,Gal4-VP16 FLuc,Epigenetic reg,Sfp inh
Cc1cccc(NC(=S)NCc2ccc3c(c2)OCO3)c1C,i,i,5µM,13µM,i,i
COC(=O)c1ccc(Cn2ccc(=O)[nH]c2=O)cc1,14.1µM,i,nt,nt,nt,nt
N/C(=N\OC(=O)c1ccc(Cl)cc1)c1ccccn1,i,i,8.9µM,10µM,i,i
O=C(CSc1nc2ccccc2nc1Cc1ccc(F)cc1)Nc1ccc2c(c1)OCO2,i,i,nt,nt,i,nt
CCOc1ccccc1NC(=O)CN(CCc1ccccc1)S(=O)(=O)c1ccc(C)cc1,i,i,nt,nt,i,nt
Cc1cccc(N2C(=O)N(c3ccccc3C)C3CS(=O)(=O)CC32)c1 (stereo not drawn),28.2µM,i,i,i,i,i
CCN(CC(=O)Nc1ccccc1C(F)(F)F)C(=O)c1oc2c(Cl)cccc2c1C,35µM,i,nt,nt,nt,nt
Clc1ccc2nc(-c3ccncc3)cc(-c3ccccc3)c2c1,i,i,i,i,i,i
CN(C)c1ccc(/C=N/NC(=S)NCc2ccco2)cc1,25.1µM,i,1.78µM,5.01µM,i,i
N#Cc1nc(Cc2ccccc2)oc1N1CCC(Cc2ccccc2)CC1,i,i,?,i,i,i
COc1ccc(NC(=O)CN(C)C(=O)c2sc3cc(Cl)ccc3c2Cl)cc1,28.2µM,i,nt,nt,nt,nt
CC(=O)Nc1cc(C(=O)N2CCSCC2)cc2ncn(CCc3ccccn3)c12,nt,i,nt,nt,nt,nt
CN(C)c1ccc(-c2cc(NCc3ccccc3)ncn2)cc1,nt,i,i,?,i,i
COc1ccc(CNc2ccnc(-c3ccc4c(c3)OCO4)n2)c(OC)c1,nt,i,?,?,nt,45µM
Cc1csc(N/N=C\c2cccnc2)n1,nt,i,i,i,i,56µM
CCOCCc1nn2c(=O)cc(COC(=O)c3ccccc3NC(=O)c3ccc(C)cc3)nc2s1,i,i,nt,nt,i,nt
c1ccc(Cn2c(-c3ccccc3)nc3nc4ccccc4nc32)cc1,32µM,i,i,i,i,i
COc1ccccc1NC(=O)C(=O)NCC(c1cccnc1)N1CCc2ccccc2C1 (stereo not drawn),i,i,nt,nt,i,nt
Cc1oc(-c2ccc(C(=O)NCc3ccccc3)cc2)nc1CN1CCc2ccccc21,i,i,nt,nt,i,nt
Cc1ccc(N=C2C(=O)Nc3ccccc32)c(C)c1,nt,i,i,i,nt,i
CCOc1ccc(-c2cc3nc(C4CCN(C(=O)OC(C)(C)C)CC4)c(C(=O)Nc4cccc(Cl)c4C)cn3n2)cc1,i,i,nt,nt,i,nt
CCNc1nc(=S)nc(NCc2ccccc2)[nH]1,nt,nt,3.2µM,7.1µM,i,i
CCOc1cc(C(=O)Nc2cnccn2)cc(OCC)c1OCC,i,14µM,i,i,i,i
COc1ccc(-c2csc(NC(=O)CS(=O)(=O)c3ccccc3)n2)cc1OC,i,i,nt,nt,nt,nt
S=C(NCc1ccco1)N/N=C/c1ccncc1,nt,i,15.8µM,?,i,i
SMILES,ClpP mod,PINK1 expr mod,RORg inh,Gal4-VP16 FLuc,Epigenetic reg,Sfp inh
Cc1ccc(S(=O)(=O)NCC(=O)N(c2ccccc2)C(C(=O)NCc2ccccc2)c2ccco2)cc1 (stereo not drawn),i,i,i,i,i,79µM
Cc1cc(C)cc(NC(=O)c2cc3c(=O)n(Cc4ccco4)ccc3nc2C)c1,i,i,nt,nt,i,nt
O=c1c2ccccc2[nH]c(=S)n1Cc1ccccc1,nt,i,3.98µM,5.01µM,nt,i
CNC(=S)N=Nc1c(O)[nH]c2ccc(C(C)C)cc12,i,i,4µM,2.8µM,i,i
COCc1ccc(CN2CCC(C(=O)Nc3cccc(-c4cccc(Cl)c4)c3)CC2)o1,i,i,18µM,8.9µM,nt,i
COc1ccc(NC(=O)c2c(C)oc3ccc(O)c(CN4CCN(Cc5ccccc5)CC4)c23)cc1,i,i,nt,nt,i,nt
CNc1oc(-c2ccccc2Cl)nc1P(=O)(c1ccccc1)c1ccccc1,i,i,i,?,i,?
O=C(CSc1nnc(C2COc3ccccc3O2)o1)NC1CCCCC1 (stereo not drawn),i,i,i,i,i,i
CC(=O)c1ccc(N2CCN(C(=O)CCCCn3c(=O)[nH]c4ccccc4c3=O)CC2)cc1,i,i,nt,nt,i,nt
CN1C(=O)C(O)(CC(=O)/C=C/c2ccco2)c2cc(Br)ccc21 (stereo not drawn),i,i,?,i,i,45µM
O=[N+]([O-])c1ccc(NCCNCCOc2nonc2-c2ccccc2)c([N+](=O)[O-])c1,16µM,i,i,i,i,i
CCOc1cccc(CC(=O)Nc2ccc3nc(N4CCCCC4)cc(C)c3c2)c1OCC,i,i,nt,nt,i,nt
CCOc1cc(OCC)c(C(=O)CCC(=O)O)cc1OCC,nt,nt,i,i,nt,i
CS(=O)(=O)Nc1ccc([N+](=O)[O-])cc1Oc1ccccc1,i,i,i,i,i,56µM!
COCCn1c(=NC(=O)c2ccc(S(=O)(=O)N3CCOCC3)cc2)sc2cc(S(N)(=O)=O)ccc21,i,i,i,i,nt,i
CCCC(=O)Nc1ccc2oc(=O)ccc2c1,25.1µM,i,i,i[10 µM],i,i
S=C(Nc1ccc(Cl)cc1)NC1CC2CCC(C1)N2Cc1ccccc1 (stereo not drawn),nt,i,3.98µM,?,i,i
C=CCOn1c(=O)c(-c2ccc(OC)c(OC)c2)[n+]([O-])c2ccccc21,i,i,i,i,i,56µM
Cc1cnc(SCc2ccccn2)nc1C1CCCN(C(=O)c2noc3c2CCCC3)C1 (stereo not drawn),nt,i,nt,nt,nt,nt
COc1ccc(CCn2c3c(c(=O)[nH]c2=S)CN(Cc2ccccc2)CN3)cc1OC,i,i,nt,nt,nt,nt
COc1ccc(/C=C\C(=O)Nc2ccccc2C(=O)O)cc1OC,nt,nt,?,1.1µM,i,i
O=C(Nc1ccccc1-c1nnc(SCc2ccccc2)o1)c1ccccc1,28.2µM,i,i,i,i,i
COc1ccc(/C=N/NC(=O)c2cccc([N+](=O)[O-])c2)cc1OC(=O)c1ccccc1,i,i,?,?,i,i
CCN1C/C(=N\S(=O)(=O)/N=C2\CN(CC)C(=O)N2CC)N(CC)C1=O,i,i,10µM,i,i,i
CNCCNC[C@H](Cc1cccc2ccccc12)NCCc1ccccc1,i,i,nt,nt,nt,nt
SMILES,ClpP mod,PINK1 expr mod,RORg inh,Gal4-VP16 FLuc,Epigenetic reg,Sfp inh
C/C(CC(C)(C)C1CCCCC1)=N\NC(N)=S,i,i,0.89µM,2.8µM,i,i
Nc1ccc(S(=O)(=O)Nc2ccccn2)cc1,i,i,i,i,i,i
CCOC(=O)c1c(NC(=O)c2cc(-c3ccc(Br)cc3)on2)sc(C)c1C,i,i,nt,nt,i,nt
Cn1c(CNc2ccc(Cl)cc2)nc2ccccc21,i,i,?,?,i,i
Fc1ccc(-n2cc(-c3ccccc3)c3c(NN4CCOCC4)ncnc32)cc1,i,i,13µM,10µM,i,i
COC1=CC(=O)C(C(=O)c2ccccc2)=CC1=O,nt,i,i,i,i,39.8µM
